Experimental data: PubChem BioAssay AID1159580 (chemical genetic matrix, 2015)
Several values for one entry are separate records, joined by “and”; a condition that tells them apart may be missing. Equal entries are not always repeated. About 2,000 (36%) of roughly 5,500 compounds were called active. Not shown: some 18% with an inconclusive outcome. Cut-off read from the data, not from the text of the source: active = normalized growth mostly below about 0.91 (no sharp cut-off); inconclusive = no clear call, values can overlap the other calls; inactive = mostly above about 0.92. This is one part of the list.

Assay: chemical genetic growth profiling, strain panel (AID 1159580);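 note: tested at 20 µM; growth read once vehicle control cultures reached saturation at 30 °C; 1 = growth at the plate median or of vehicle wells; lower values mean less growth of the strain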
Conditions: growth OD

Measured: normalized growth

CN/C(=C\[N+](=O)[O-])NCCSCc1ccc(CN(C)C)o1
inactive: S. cerevisiae deletion strains, locus YKL009W, strain mrt4, hits give low values 1.02 | S. cerevisiae deletion strains, locus YKL068W, hits give low values 0.999 | S. cerevisiae deletion strains, locus YKL085W, strain MDH1 (second series), hits give low values 1.01 | S. cerevisiae deletion strains, locus YKL085W, strain MDH1, hits give low values 1.01 | S. cerevisiae deletion strains, locus YKL160W, strain elf1, hits give low values 0.988 | S. cerevisiae deletion strains, locus YKL190W, strain CNB1, hits give low values 1.01 | S. cerevisiae deletion strains, locus YKR001C, strain vps1, hits give low values 0.993 | S. cerevisiae deletion strains, locus YKR026C, strain gcn3, hits give low values 1 | S. cerevisiae deletion strains, locus YKR091W, strain srl3, hits give low values 0.988 | S. cerevisiae deletion strains, locus YLL001W, strain dnm1, hits give low values 0.989 | S. cerevisiae deletion strains, locus YLL026W, hits give low values 0.992 | S. cerevisiae deletion strains, locus YLL041C, strain sdh2, hits give low values 0.979 | S. cerevisiae deletion strains, locus YLR027C, strain aat2, hits give low values 0.989 | S. cerevisiae deletion strains, locus YLR039C, strain RIC1, hits give low values 1.05 | S. cerevisiae deletion strains, locus YLR058C, strain SHM2, hits give low values 1.03 | S. cerevisiae deletion strains, locus YLR102C, strain apc9, hits give low values 0.977 | S. cerevisiae deletion strains, locus YLR113W, strain HOG1, hits give low values 0.996 | S. cerevisiae deletion strains, locus YLR221C, strain rsa3, hits give low values 0.993 | S. cerevisiae deletion strains, locus YLR258W, strain gsy2, hits give low values 0.99 | S. cerevisiae deletion strains, locus YLR262C, strain YPT6 (second series), hits give low values 0.972 | S. cerevisiae deletion strains, locus YLR262C, strain YPT6, hits give low values 1.11 | S. cerevisiae deletion strains, locus YLR268W, strain sec22, hits give low values 0.997 | S. cerevisiae deletion strains, locus YLR320W, strain mms22, hits give low values 0.99 | S. cerevisiae deletion strains, locus YLR330W, strain CHS5, hits give low values 1.01 | S. cerevisiae deletion strains, locus YLR342W, strain FKS1 (second series), hits give low values 1.01 | S. cerevisiae deletion strains, locus YLR342W, strain FKS1, hits give low values 0.969 | S. cerevisiae deletion strains, locus YLR357W, strain rsc2, hits give low values 0.908 | S. cerevisiae deletion strains, locus YLR370C, strain arc18, hits give low values 0.982 | S. cerevisiae deletion strains, locus YLR371W, strain rom2, hits give low values 0.983 | S. cerevisiae deletion strains, locus YLR384C, strain iki3, hits give low values 0.989 | S. cerevisiae deletion strains, locus YLR418C, strain cdc73, hits give low values 0.994 | S. cerevisiae deletion strains, locus YML016C, strain PPZ1, hits give low values 1.02 | S. cerevisiae deletion strains, locus YML032C, strain rad52, hits give low values 0.977 | S. cerevisiae deletion strains, locus YML120C, strain ndi1, hits give low values 0.981 | S. cerevisiae deletion strains, locus YML124C, strain tub3, hits give low values 0.991 | S. cerevisiae deletion strains, locus YMR058W, strain fet3, hits give low values 0.979 | S. cerevisiae deletion strains, locus YMR078C, strain ctf18, hits give low values 0.987 | S. cerevisiae deletion strains, locus YMR125W, strain sto1, hits give low values 0.982 | S. cerevisiae deletion strains, locus YMR129W, hits give low values 0.995 | S. cerevisiae deletion strains, locus YMR205C, strain PFK2, hits give low values 0.976 | S. cerevisiae deletion strains, locus YMR223W, strain ubp8, hits give low values 0.996 | S. cerevisiae deletion strains, locus YMR231W, strain pep5, hits give low values 0.997 | S. cerevisiae deletion strains, locus YMR263W, strain SAP30, hits give low values 1.04 and 1 | S. cerevisiae deletion strains, locus YMR307W, strain GAS1, hits give low values 1.07 and 1.03 | S. cerevisiae deletion strains, locus YNL067W, strain RPL9B, hits give low values 1.04 | S. cerevisiae deletion strains, locus YNL071W, strain lat1, hits give low values 0.987 | S. cerevisiae deletion strains, locus YNL128W, strain TEP1, hits give low values 1.02 | S. cerevisiae deletion strains, locus YNL153C, strain GIM3, hits give low values 1.01 | S. cerevisiae deletion strains, locus YNL175C, strain NOP13, hits give low values 0.997 | S. cerevisiae deletion strains, locus YNL183C, strain NPR1, hits give low values 0.944 | S. cerevisiae deletion strains, locus YNL197C, strain WHI3, hits give low values 1.01 | S. cerevisiae deletion strains, locus YNL209W, strain ssb2, hits give low values 0.994 | S. cerevisiae deletion strains, locus YNL224C, strain SQS1, hits give low values 0.998 | S. cerevisiae deletion strains, locus YNL233W, strain BNI4, hits give low values 1.03 | S. cerevisiae deletion strains, locus YNL248C, strain rpa49, hits give low values 0.98 | S. cerevisiae deletion strains, locus YNL250W, strain rad50, hits give low values 0.982 | S. cerevisiae deletion strains, locus YNL271C, strain bni1, hits give low values 0.974 | S. cerevisiae deletion strains, locus YNL298W, strain CLA4, hits give low values 1 | S. cerevisiae deletion strains, locus YNL307C, strain MCK1, hits give low values 0.986 | S. cerevisiae deletion strains, locus YNL322C, strain KRE1 (second series), hits give low values 0.96 | S. cerevisiae deletion strains, locus YNL322C, strain KRE1, hits give low values 1.01 | S. cerevisiae deletion strains, locus YNR049C, strain mso1, hits give low values 0.988 | S. cerevisiae deletion strains, locus YNR052C, strain pop2, hits give low values 0.984 | S. cerevisiae deletion strains, locus YOL006C, strain TOP1, hits give low values 1.13 | S. cerevisiae deletion strains, locus YOL012C, strain htz1 1.11 | S. cerevisiae deletion strains, locus YOL147C, strain pex11, hits give low values 0.99 | S. cerevisiae deletion strains, locus YOR001W, strain rrp6, hits give low values 0.982 | S. cerevisiae deletion strains, locus YOR061W, strain CKA2, hits give low values 1.02 | S. cerevisiae deletion strains, locus YOR069W, strain VPS5, hits give low values 1.02 | S. cerevisiae deletion strains, locus YOR070C, strain gyp1, hits give low values 0.989 | S. cerevisiae deletion strains, locus YOR080W, strain dia2, hits give low values 0.99 | S. cerevisiae deletion strains, locus YOR083W, strain WHI5 (second series), hits give low values 1.02 | S. cerevisiae deletion strains, locus YOR083W, strain WHI5, hits give low values 0.982 | S. cerevisiae deletion strains, locus YOR106W, strain vam3, hits give low values 0.999 | S. cerevisiae deletion strains, locus YOR136W, strain idh2, hits give low values 0.982 | S. cerevisiae deletion strains, locus YOR144C, strain elg1, hits give low values 0.992 | S. cerevisiae deletion strains, locus YOR184W, strain ser1, hits give low values 0.994 | S. cerevisiae deletion strains, locus YOR231W, strain MKK1, hits give low values 0.99 | S. cerevisiae deletion strains, locus YOR265W, strain rbl2, hits give low values 0.974 | S. cerevisiae deletion strains, locus YOR270C, strain vph1, hits give low values 1 | S. cerevisiae deletion strains, locus YOR290C, strain snf2, hits give low values 0.996 | S. cerevisiae deletion strains, locus YOR316C, strain cot1, hits give low values 0.985 | S. cerevisiae deletion strains, locus YPL051W, strain arl3, hits give low values 1 | S. cerevisiae deletion strains, locus YPL055C, strain LGE1, hits give low values 0.991 | S. cerevisiae deletion strains, locus YPL078C, strain atp4, hits give low values 0.982 | S. cerevisiae deletion strains, locus YPL106C, strain sse1, hits give low values 0.956 | S. cerevisiae deletion strains, locus YPL240C, strain hsp82, hits give low values 0.99 | S. cerevisiae deletion strains, locus YPL241C, strain CIN2, hits give low values 1 | S. cerevisiae deletion strains, locus YPL256C, strain CLN2, hits give low values 0.968 | S. cerevisiae deletion strains, locus YPR119W, strain clb2, hits give low values 0.988 | S. cerevisiae deletion strains, locus YPR141C, strain kar3, hits give low values 0.995 | S. cerevisiae deletion strains, locus YPR163C, strain tif3, hits give low values 0.993 | S. cerevisiae deletion strains, locus YPR167C, strain met16, hits give low values 0.98 | S. cerevisiae deletion strains, strain wtn01, hits give low values 0.987 | S. cerevisiae strains, strain wild type, hits give low values 1.02
